According to paper PMC7862700, “An all-to-all approach to the identification of sequence-specific readers for epigenetic DNA modifications on cytosine”:

Experiments:
Test in all cases: DAPPL (digital affinity profiling via proximity ligation, sequencing); 10 mM Tris-HCl pH 7.5, 50 mM NaCl, 1 mM DTT, 4% glycerol, room temperature, 30 min; GST-TFs on glutathione beads, 16-mer random dsDNA library, 0.1% formaldehyde crosslink after washing; high values mean tight binding
[1] = molecular target: T1, FEV (Homo sapiens, UniProt Q99581 1-238); conditions: protein: recombinant; tags: N-terminal GST; dsDNA, one strand shown
T1 sequence: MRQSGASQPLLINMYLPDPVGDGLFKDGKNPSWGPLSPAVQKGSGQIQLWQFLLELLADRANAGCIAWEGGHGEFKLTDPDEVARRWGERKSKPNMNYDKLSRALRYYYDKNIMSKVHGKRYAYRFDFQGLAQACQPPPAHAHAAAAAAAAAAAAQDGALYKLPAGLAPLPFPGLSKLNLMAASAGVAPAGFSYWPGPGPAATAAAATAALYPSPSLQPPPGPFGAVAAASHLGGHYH
Procedure, shortened: (§1)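 The binding signal reported is, for every hexamer, its read frequency for a factor over its read frequency for the tag-only sample. Reads came from pools of yeast-expressed, GST-fused human transcription factors on glutathione beads, barcoded with DNA and mixed with that sample, which were incubated with 200 nmole of a random double-stranded 16-mer DNA library in Tris/NaCl/DTT/glycerol buffer at room temperature for 30 min. After washing, the pools were crosslinked with 0.1% formaldehyde, proximity-ligated with BsaI/T4 ligase for 1 h at 37 °C, PCR-amplified and sequenced on an Illumina NextSeq500.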

[2] = molecular target: ETV5 (Homo sapiens, UniProt P41161 1-510); conditions: protein: recombinant; tags: N-terminal GST; dsDNA, one strand shown
Procedure, shortened: as §1

[3] = molecular target: HSF1 (Homo sapiens, UniProt Q00613 1-529); conditions: protein: recombinant; tags: N-terminal GST; chain copies: 3; dsDNA, one strand shown
Procedure, shortened: as §1

[4] = molecular target: T2, SPIC (Homo sapiens, UniProt Q8N5J4 1-248); conditions: protein: recombinant; tags: N-terminal GST; dsDNA, one strand shown
T2 sequence: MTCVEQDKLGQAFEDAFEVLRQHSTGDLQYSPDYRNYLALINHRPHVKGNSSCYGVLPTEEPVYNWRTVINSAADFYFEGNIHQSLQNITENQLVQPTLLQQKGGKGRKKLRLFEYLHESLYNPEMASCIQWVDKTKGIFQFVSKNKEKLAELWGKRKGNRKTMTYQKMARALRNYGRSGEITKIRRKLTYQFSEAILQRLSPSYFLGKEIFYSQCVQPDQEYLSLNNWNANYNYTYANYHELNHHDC
Procedure, shortened: as §1

[5] = molecular target: ELF4 (Homo sapiens, UniProt Q99607 1-663); conditions: protein: recombinant; tags: N-terminal GST; dsDNA, one strand shown
Procedure, shortened: as §1

[6] = molecular target: T3, ELK4 (Homo sapiens, UniProt P28324-2 1-405); conditions: protein: recombinant; tags: N-terminal GST; dsDNA, one strand shown
T3 sequence: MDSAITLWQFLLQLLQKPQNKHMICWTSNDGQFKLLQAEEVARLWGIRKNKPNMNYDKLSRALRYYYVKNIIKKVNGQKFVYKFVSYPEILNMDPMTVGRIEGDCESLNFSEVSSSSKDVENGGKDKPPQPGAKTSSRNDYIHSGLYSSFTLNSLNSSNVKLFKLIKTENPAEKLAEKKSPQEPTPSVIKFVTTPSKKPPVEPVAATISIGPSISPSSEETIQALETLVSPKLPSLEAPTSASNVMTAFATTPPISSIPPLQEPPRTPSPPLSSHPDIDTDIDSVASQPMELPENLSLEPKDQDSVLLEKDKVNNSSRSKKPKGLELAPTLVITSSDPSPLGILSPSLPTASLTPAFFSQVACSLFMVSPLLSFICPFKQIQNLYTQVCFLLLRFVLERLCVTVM
Procedure, shortened: as §1

[7] = molecular target: T4, ETV2 (Homo sapiens, UniProt O00321 1-342); conditions: protein: recombinant; tags: N-terminal GST; dsDNA, one strand shown
T4 sequence: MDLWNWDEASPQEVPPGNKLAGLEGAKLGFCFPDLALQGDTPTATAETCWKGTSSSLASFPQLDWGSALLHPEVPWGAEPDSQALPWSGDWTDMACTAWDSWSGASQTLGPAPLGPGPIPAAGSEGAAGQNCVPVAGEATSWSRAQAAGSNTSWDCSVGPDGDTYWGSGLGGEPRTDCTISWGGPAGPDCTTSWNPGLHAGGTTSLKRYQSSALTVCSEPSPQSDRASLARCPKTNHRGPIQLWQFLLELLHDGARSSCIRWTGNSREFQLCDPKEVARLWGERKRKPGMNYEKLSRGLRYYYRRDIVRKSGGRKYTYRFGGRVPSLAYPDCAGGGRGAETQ
Procedure, shortened: as §1

[8] = molecular target: T5, ELF3 (Homo sapiens, UniProt P78545 1-371); conditions: protein: recombinant; tags: N-terminal GST; dsDNA, one strand shown
T5 sequence: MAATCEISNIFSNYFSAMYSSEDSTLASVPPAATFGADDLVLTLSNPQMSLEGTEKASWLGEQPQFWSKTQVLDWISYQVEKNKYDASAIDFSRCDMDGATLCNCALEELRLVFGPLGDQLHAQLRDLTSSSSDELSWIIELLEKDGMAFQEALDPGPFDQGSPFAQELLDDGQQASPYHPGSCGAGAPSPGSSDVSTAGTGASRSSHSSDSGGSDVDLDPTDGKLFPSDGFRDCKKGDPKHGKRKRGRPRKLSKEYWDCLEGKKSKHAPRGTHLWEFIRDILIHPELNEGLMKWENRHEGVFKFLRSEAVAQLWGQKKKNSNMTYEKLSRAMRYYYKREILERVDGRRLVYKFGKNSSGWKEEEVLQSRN
Procedure, shortened: as §1

[9] = molecular target: ETV1 (Homo sapiens, UniProt P50549 1-477); conditions: protein: recombinant; tags: N-terminal GST; dsDNA, one strand shown
Procedure, shortened: as §1

Chain of ETV5 (P41161 whole entry): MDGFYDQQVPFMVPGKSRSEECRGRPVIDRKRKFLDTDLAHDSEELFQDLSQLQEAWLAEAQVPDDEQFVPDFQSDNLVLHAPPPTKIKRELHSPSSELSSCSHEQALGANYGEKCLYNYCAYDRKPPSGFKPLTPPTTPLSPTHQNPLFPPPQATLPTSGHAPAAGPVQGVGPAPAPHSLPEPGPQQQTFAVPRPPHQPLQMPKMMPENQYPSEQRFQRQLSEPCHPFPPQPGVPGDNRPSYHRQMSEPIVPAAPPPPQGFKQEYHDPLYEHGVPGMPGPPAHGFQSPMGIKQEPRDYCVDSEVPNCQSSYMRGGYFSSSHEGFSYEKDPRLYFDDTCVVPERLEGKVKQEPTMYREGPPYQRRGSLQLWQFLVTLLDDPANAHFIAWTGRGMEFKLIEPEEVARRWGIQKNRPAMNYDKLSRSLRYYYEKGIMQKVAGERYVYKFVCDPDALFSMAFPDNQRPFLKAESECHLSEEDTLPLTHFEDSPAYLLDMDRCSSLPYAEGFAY
Chain of ELF4 (Q99607 whole entry): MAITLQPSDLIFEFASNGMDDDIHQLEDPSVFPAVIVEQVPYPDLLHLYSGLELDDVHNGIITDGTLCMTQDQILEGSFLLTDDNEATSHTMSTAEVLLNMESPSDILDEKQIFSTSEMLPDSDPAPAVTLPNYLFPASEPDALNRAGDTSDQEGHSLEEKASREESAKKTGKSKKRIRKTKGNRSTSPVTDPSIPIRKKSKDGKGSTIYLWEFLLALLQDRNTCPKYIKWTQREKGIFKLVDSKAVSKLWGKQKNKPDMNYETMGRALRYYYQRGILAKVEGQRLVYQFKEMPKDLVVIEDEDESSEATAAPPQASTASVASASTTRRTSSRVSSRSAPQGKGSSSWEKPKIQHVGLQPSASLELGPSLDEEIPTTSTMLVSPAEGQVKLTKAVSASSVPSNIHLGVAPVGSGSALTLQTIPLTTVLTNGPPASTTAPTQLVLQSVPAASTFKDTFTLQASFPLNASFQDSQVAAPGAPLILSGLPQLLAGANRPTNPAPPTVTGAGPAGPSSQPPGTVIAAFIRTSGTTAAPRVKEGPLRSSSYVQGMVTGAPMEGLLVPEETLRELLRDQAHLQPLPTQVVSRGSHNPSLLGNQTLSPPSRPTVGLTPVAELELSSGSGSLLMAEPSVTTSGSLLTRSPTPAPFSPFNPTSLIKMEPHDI
Chain of ETV1 (P50549 whole entry): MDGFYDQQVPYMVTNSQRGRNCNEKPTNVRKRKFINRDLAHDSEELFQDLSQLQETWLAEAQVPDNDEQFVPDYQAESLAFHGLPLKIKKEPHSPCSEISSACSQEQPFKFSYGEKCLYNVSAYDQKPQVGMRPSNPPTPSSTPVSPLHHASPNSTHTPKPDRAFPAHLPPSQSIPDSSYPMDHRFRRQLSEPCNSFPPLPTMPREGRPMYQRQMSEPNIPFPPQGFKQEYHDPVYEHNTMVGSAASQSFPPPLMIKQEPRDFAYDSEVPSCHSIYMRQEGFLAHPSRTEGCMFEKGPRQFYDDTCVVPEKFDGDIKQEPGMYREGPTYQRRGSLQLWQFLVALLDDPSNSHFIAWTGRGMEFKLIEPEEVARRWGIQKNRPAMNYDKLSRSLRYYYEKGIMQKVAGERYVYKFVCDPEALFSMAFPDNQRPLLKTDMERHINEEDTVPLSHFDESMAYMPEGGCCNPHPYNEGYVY
Chain of HSF1 (Q00613 whole entry): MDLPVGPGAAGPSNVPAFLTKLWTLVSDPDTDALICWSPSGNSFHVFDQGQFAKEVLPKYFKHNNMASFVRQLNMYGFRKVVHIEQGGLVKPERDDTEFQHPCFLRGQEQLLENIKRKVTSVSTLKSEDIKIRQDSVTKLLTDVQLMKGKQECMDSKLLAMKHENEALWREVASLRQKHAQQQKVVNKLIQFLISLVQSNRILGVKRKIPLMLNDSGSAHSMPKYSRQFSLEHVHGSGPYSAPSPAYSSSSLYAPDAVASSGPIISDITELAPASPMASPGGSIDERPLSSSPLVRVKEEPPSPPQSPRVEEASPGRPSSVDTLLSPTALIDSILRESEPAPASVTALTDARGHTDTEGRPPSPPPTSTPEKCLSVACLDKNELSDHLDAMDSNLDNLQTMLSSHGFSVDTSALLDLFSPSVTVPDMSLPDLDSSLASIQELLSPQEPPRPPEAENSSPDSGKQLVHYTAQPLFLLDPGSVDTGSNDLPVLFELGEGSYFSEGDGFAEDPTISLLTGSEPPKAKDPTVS

TGCGTA
binding signal [1]: 1.06 fold enrichment (6-mer frequency, TF over GST control) | binding signal [2]: 1.12 fold enrichment (6-mer frequency, TF over GST control) | binding signal [3]: 1.06 fold enrichment (6-mer frequency, TF over GST control) | binding signal [4]: 1.11 fold enrichment (6-mer frequency, TF over GST control) | binding signal [5]: 1.08 fold enrichment (6-mer frequency, TF over GST control) | binding signal [6]: 1.27 fold enrichment (6-mer frequency, TF over GST control) | binding signal [7]: 1.21 fold enrichment (6-mer frequency, TF over GST control) | binding signal [8]: 1.01 fold enrichment (6-mer frequency, TF over GST control) | binding signal [9]: 1.24 fold enrichment (6-mer frequency, TF over GST control)
